Screening results (PubChem BioAssay)
Compounds with a hit are over-represented: about 11% of the library has one in this group of screens.
PNC assembly inh = inhibitors of perinucleolar compartment assembly; 140,000 compounds, 3.1% hits; activity change (PNC), negative = inhibition, % at 10 µM; AID 2417; PC3M PTB-GFP, PNC prevalence imaging, 16 h; active compounds read low;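 active = readout at or below -70, meaning at least 70% loss of cells showing the perinucleolar compartment, a nuclear body marking cancer cells; inconclusive = readout between -30 and a set limit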;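 also: plate controls were DMSO wells for no effect and camptothecin positive control wells for full effect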
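Read-out is percentage of cells bearing a perinucleolar compartment, from automated 20x imaging of fixed, Hoechst-stained PC3M PTB-GFP cells. Cells were seeded 4 h, then exposed 16 h to compound (23 nl of library stock) in duplicate plates.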
ALDH1A1 block = ALDH1A1 (human) enzyme inhibition; Potency, µM (doses to about 75.3 µM), inactives show top-dose activity, negative = inhibition, hits mostly inhibitors; 220,000 compounds, 7.3% hits; Purified ALDH1A1, NADH fluorescence, propionaldehyde substrate; active = well fitted inhibition curve with a large enough effect, not every such curve was filed as active; inconclusive = small, poorly fitted or top-dose-only effect, or another doubt; inactive = no such curve, though single readings can be large or run the other way;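 also: potency is read from the fitted curve at half-maximal effect; plate controls were no enzyme wells and a reference inhibitor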
Target sequence (P00352 whole entry, looked up): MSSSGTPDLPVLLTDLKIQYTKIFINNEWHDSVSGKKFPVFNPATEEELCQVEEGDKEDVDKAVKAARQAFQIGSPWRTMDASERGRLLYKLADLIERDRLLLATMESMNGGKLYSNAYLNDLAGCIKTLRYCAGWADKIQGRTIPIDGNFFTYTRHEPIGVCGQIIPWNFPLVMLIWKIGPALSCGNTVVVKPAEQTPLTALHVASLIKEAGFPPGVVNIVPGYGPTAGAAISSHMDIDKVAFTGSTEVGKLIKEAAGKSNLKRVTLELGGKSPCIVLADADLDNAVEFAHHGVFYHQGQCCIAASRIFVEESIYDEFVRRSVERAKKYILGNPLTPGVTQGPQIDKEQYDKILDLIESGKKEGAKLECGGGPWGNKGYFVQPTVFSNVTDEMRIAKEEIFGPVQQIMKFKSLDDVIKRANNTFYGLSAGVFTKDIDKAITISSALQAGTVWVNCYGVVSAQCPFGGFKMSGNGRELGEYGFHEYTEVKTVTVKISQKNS
HPGD inh = blocks human HPGD enzyme activity; P15428; purified HPGD, NADH fluorescence kinetic, PGE2 substrate; Potency, µM, for inactives: at the highest dose activity change, negative = inhibition, most hits filed as inhibitors; 150,000 compounds, 4.3% hits; active = well fitted inhibition curve with a large enough effect, not every such curve was filed as active; inconclusive = small, poorly fitted or top-dose-only effect, or another doubt; inactive = no such curve, though single readings can be large or run the other way; also: potency is read from the fitted curve at half-maximal effect; % is scaled to controls: 0 for no effect and ±100 for the full control effect
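NADH formation kinetics: reaction with 30 uM PGE2 and 1 mM NAD+ (final), 20 nM enzyme, Tris-HCl pH 8 with Tween 20, after 15 min compound preincubation at room temperature. Fluorescence change, last versus first of five reads.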
HTT ATP protect = Huntington cell model cytoprotection by ATP luminescence; PC12 HTT-Q103 induced, cytoprotection, ATP luminescence, 40 h; Potency, µM (doses to about 56.4 µM), without a hit: cytoprotection (ATP increase), actives largely listed as activators; 230,000 compounds, 0.14% hits; also: potency is read from the fitted curve at half-maximal effect; % of control where 0% means no effect; nearly all actives have a fitted effect of over 45% in size
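Cells were plated at 1500 per well in phenol red-free DMEM with 5% equine and 5% calf serum. Tebufenozide (100 nM final) and compounds were added, then ATPlite reagent, and luminescence was read.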
HttQ103 aggreg = reduces HttQ103-GFP aggregates in PC12 cells; Potency, µM (series often up to 46.1 µM), inactives show at the top dose activity change, negative = inhibition, most hits filed as inhibitors; 220,000 compounds, 1.1% hits; PC12 HttQ103-GFP aggregates, Acumen cytometry, 40 h; also: potency is read from the fitted curve at half-maximal effect; % is scaled to controls: 0 for no effect and ±100 for the full control effect; nearly all actives have a fitted effect of over 60% in size
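Aggregates are detected as GFP objects 1–25 µm with signal 6 STDEV over background in lysates of induced PC12 cells. These carry Huntingtin exon 1 with 103 glutamines fused to GFP under an ecdysone promoter; compounds titrated.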
CBFb-RUNX1 inh = inhibitors of human CBF-beta and RUNX1 interaction; AID 1477; 230,000 tested, under 10 active; AlphaScreen CBFb-His/RUNX1-biotin binding, biochemical; Potency, µM (doses to about 59.8 µM), inactives show at the highest dose activity, negative = inhibition, actives largely listed as inhibitors; Q01196+Q13951; also: % of control where 0% means no effect
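Bead-based AlphaScreen assay; binding partners His-tagged CBF-beta and biotinylated RUNX1 at 30 nM each. Compound exposure 15 min after a 20-min protein preincubation; bead step 90 min; all steps at room temperature.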
Numbers without * were called inactive; ? = inconclusive; / = not tested or not shown; [ ] = dose if it differs, or a comment. Unless noted, calls follow the shape of the dose curve; as a rule, active = well fitted curve in the direction sought with a large enough effect; inconclusive = small, poorly fitted or top-dose-only effect, or another doubt; inactive = no such curve, though single readings can be large; an effect the other way counts as inactive or inconclusive.

SMILES | PNC assembly inh | ALDH1A1 block | HPGD inh | HTT ATP protect | HttQ103 aggreg | CBFb-RUNX1 inh
COc1ccc(C2=C(SC)CC2=NC(C)(C)C)cc1 | ? | 18µM* | -6% | 4%[10 µM] | 21% | -2%
COc1ccc(B(O)O)cc1 | / | 4% | -12% | 5% | / | 0%
O=C(/C=C/c1cccs1)N1CCC2(CC1)Oc1ccc(Cl)cc1C(=O)C21CC(c2ccccc2)=NO1 (stereo not drawn) | / | / | / | -18%[10 µM] | -8%[9.22 µM] | -7%
Fc1ccc(NC(=S)Nc2cccnc2)cc1Cl | / | 28µM* | / | -7%[10 µM] | -8%[9.22 µM] | 3%
CCOC(=O)c1sc(N(C)C(C)=O)nc1C | 25 | -10% | 2% | -9% | -7% | 3%
O=C(Nc1ccc(Oc2ccc(C(=O)O)c(C(=O)O)c2)cc1)c1cccs1 | / | 1% | / | -8%[10 µM] | -6%[9.22 µM] | 7%
COc1cc(SC)ccc1C(=O)Nc1ccon1 | ? | 20µM* | -23% | -7%[10 µM] | ? | 5%
N#Cc1c(NC(=O)COC(=O)c2ccc(F)cc2)sc2c1CCC2 | 11 | 4% | -8% | -5% | 18% | 6%
COc1ccc(Cn2nnnc2CN2CCc3ccccc3C2)cc1 | -2 | 11µM* | -10% | 10% | -11%[9.22 µM] | 1%
O=C(/C=C/c1ccccc1Cl)NCc1ccco1 | ? | ? | 14µM* | -33% | 3% | -4%
O=C(c1ccc(Cl)cc1)c1oc2ccccc2c1CS(=O)c1ccc(Cl)cc1 (stereo not drawn) | ? | 4µM* | -18% | -22% | -11% | 5%
Nc1nc(-c2cccnc2)cc(-c2cc(-c3cccnc3)nc(N)n2)n1 | / | 6%[13.5 µM] | -7% | 0%[10 µM] | / | /
c1ccc(-c2noc(CSc3nnnn3C3CCCCC3)n2)cc1 | -12 | 3.2µM* | -23% | -7% | 8% | -2%
CCN(CC)S(=O)(=O)c1ccc(C(=O)NCC(c2ccc(OC)cc2)N2CCOCC2)cc1 (stereo not drawn) | / | 0.71µM* | / | -35% | -21% | 9%
COc1cc(/C=C2\S/C(=N/S(=O)(=O)c3ccccc3)NC2=O)c([N+](=O)[O-])cc1OC | 6 | -4% | 7.1µM* | 7%[10 µM] | 27% | -6%
Cc1cc2c(ncn2Cc2ccccc2)c(N)c1C | / | 3% | / | 39%[10 µM] | -6% | -25%
OCCC1CN(CCCn2cccn2)CCN1C1CCCCC1 (stereo not drawn) | / | 6% | / | 31%[10 µM] | 15%[9.22 µM] | -4%
O=C(NCCN1C(=O)C2C3C=CC(C3)C2C1=O)Nc1cccnc1 (stereo not drawn) | -28 | -12% | 3% | -11% | -8% | 0%
CCOc1ccc(NC(=O)CSc2nc3cccnc3n2CCOC)cc1 | -8 | 28µM* | -16% | -32%[10 µM] | 8% | -5%
c1ccc(C(c2nnnn2Cc2ccco2)N2CCN(c3nc4ccccc4s3)CC2)cc1 (stereo not drawn) | 37 | 3% | -15% | -21%[10 µM] | 4% | -3%
CCc1ccc(NC(=O)CC2C(=O)N(c3cccc(C)c3)C(=O)N2C2CC2)cc1 (stereo not drawn) | / | 11µM* | / | -27% | ? | -15%
CSc1nc2ccccc2nc1N(C)S(=O)(=O)c1ccc(C)cc1 | / | / | / | 33%[10 µM] | 43%[9.22 µM] | 6%
CC1CC(C)(C)Nc2ccc(N=O)cc21 (stereo not drawn) | / | 10µM* | / | -48%[10 µM] | ? | -18%
CCN(c1ccccc1)S(=O)(=O)c1ccc(Cl)c(NC(=O)CN(C)C2CCN(C)CC2)c1 | / | / | / | -11%[10 µM] | -3%[9.22 µM] | 7%
O=C(Nc1cccc(F)c1)N1CC[C@@]2(CCCN(C(=O)c3ccco3)C2)C1 | / | ? | 5% | -7% | / | /
c1ccc(Nc2nc(N3CCOCC3)nc(N3CCOCC3)n2)cc1 | -5 | 2% | 0% | -8%[10 µM] | ? | 5%
O=C(NNc1c(Cl)cc(Cl)cc1Cl)C1CCC1 | 32 | 16% | 32µM* | / | 2% | 4%
CCCC(NS(=O)(=O)c1ccc(C)cc1)C(=O)O (stereo not drawn) | 4 | 3% | 1% | 18% | -8% | 3%
